Experimental data taken from PubChem BioAssay.
Records with an inconclusive call do not appear. Active and inactive are the calls of the source.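 How the source made its calls, unless noted: active means viability at or under a set limit in both replicates, limit being median viability minus 3 SD (cut at about 48% in these data, passing the limit was not always enough); inconclusive means at or under the limit in just one replicate; inactive means at or above the limit in both replicates.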

Tests used:
[1] = Her2 expression decrease, cell viability multiplex – SKBR3 breast tumor cells, AlphaScreen, ATP viability, primary screen (AID 461;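 active means Her2 level under about 52% in both replicate screens, with viability over 70% of control, limit read from the data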;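 on Her2 level: lower value means less Her2 protein in the cells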;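 on viability: percent of carrier control wells set as 100% viability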); settings: SKBR3 Her2 protein level, 18-24 h, measured here: SKBR3 viability, ATP luminescence, at 10 µM
[2] = target: Receptor tyrosine-protein kinase erbB-2 (Homo sapiens) (UniProt P04626); test: as above; settings: 18-24 h, at 10 µM, stronger effect = lower value
[3] = reduced viability of SK-BR-3 breast cancer cells – cell-based, 24 h, human, pilot screen (AID 572;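 active means viability at or below 10% of carrier control in both of two separate runs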;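 further: compound exposure lasted between 18 and 24 h rather than exactly 24 h; 100% = carrier-treated control wells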); settings: SK-BR-3 viability, CellTiter-Glo luminescence, at 10 µM, stronger effect = lower value
[4] = HUVEC growth inhibition – cell-based, human, primary screen (AID 575;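 active means viability at or below 30% in both replicate assays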;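 further: 100% = median of untreated cell wells with 0.1% DMSO on each plate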); settings: HUVEC proliferation, CellTiter-Glo luminescence, 72 h; at 10 µM; stronger effect = lower value
[5] = H69AR cell proliferation blockers – human, duplicate replicates, primary screen (AID 580); settings: H69AR lung tumor cells viability, ATP luminescence, 72 h; at 10 µM; stronger effect = lower value;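 further: 100% = mean luminescence of untreated wells and 0% = no signal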
[6] = MRP1 drug-resistance reversers in H69AR cells – cell-based, doxorubicin co-treatment, pilot screen (AID 601;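 active means viability loss from added drug above about 55%, and viability with drug at most 40%, in both replicates, limit read from the data, passing the limit was not always enough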); settings: CellTiter-Glo, 72 h, at 10 µM; for differential viability (reversal): stronger effect = higher value
[7] = yeast transport mutant growth inhibition pilot in 384-well plates, post-Golgi transport modulator project (AID 636; in the data active means inhibition above about 31%); settings: absorbance 615 nm, about 18 h, stronger effect = higher value
[8] = growth suppression of yeast trafficking mutant, preliminary HTS, modulators of trafficking downstream of Golgi apparatus project, 1536-format plate, OD 615 nm (AID 637; in the data active means inhibition above about 30%); settings: yeast transport mutant growth, absorbance 615 nm, 18 h; stronger effect = higher value
[9] = S. cerevisiae growth inhibition in permissive medium (OD615), pilot counter-assay for S. cerevisiae lifespan shortening project, permissive growth control (AID 705;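 active means growth inhibition above 25% in both replicates, a cutoff set 3 SD above the mean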); settings: OD615, 24 h, at 10 µM, stronger effect = higher value
[10] = S. cerevisiae growth inhibition in restrictive medium, OD615, pilot screen, restrictive growth control, yeast lifespan reduction project (AID 706;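 active means growth inhibition above a set limit, 3 SD over mean compound inhibition, in both replicates, cut at about 43% in these data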;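 further: modified DeaD lifespan yeast strain shifted to restrictive glucose medium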); settings: OD615, 48 h, at 10 µM, stronger effect = higher value
[11] = doxorubicin toxicity protection in MRP-1 cells – H69AR cells, CellTiter-Glo, duplicate, MRP-1 activator project, pilot screen (AID 807;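 active means viability increase at or above a cutoff of the median across tested compounds plus 3 SD, cut at about 8.5% in these data, passing the limit was not always enough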;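 further: compound pretreatment 18-22 h then 72 h combined with doxorubicin; 0% = doxorubicin alone and 100% = vehicle without doxorubicin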); settings: H69AR viability with doxorubicin, CellTiter-Glo luminescence; at 10 µM; stronger effect = higher value
[12] = viability of HCT116 without oncogenic beta-catenin – human colon tumor cells, pilot screen (AID 823;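 active means cell viability at or below a set limit in both duplicate runs, the limit being the all-compound median minus 4 SD, cut at about 23% in these data, passing the limit was not always enough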;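 further: 0% = wells killed by 20 µM Hyamine and 100% = untreated DMSO cell wells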); settings: HCT116 beta-catenin knockout viability, CellTiter-Glo, 60 h; at 10 µM; stronger effect = lower value
[13] = viability of PTEN-null HCT116 cells – cell-based, HCT116 clonal line, CellTiter-Glo, pilot screen (AID 824;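 active means viability at or below 27.92% in each of two runs, the all-compound median minus 4 SD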;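 further: 0% = 20 µM Hyamine control and 100% = vehicle cell control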); settings: HCT116 PTEN-deleted viability, 60 h, at 10 µM, stronger effect = lower value
[14] = RAM pathway blockade in budding yeast – dse1pr::URA3 reporter, 5-FOA selection, pilot screen (AID 869;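 active means inhibition over a set limit, the all-compound mean plus 3 SD, in both replicate runs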;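 further: 0% = DMSO wells with no growth and 100% = 10 µM 1-NA-PP1 with full growth; RAM network block rescues cells from 5-FOA so hits raise OD615 growth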); settings: S. cerevisiae dse1pr::URA3 5-FOA growth, OD615, 2 d; at 10 µM; stronger effect = higher value; strain carries analog-sensitive mutant Cbk1 kinase
[15] = RAM signaling pathway blockade in yeast – S. cerevisiae, Pdr1DBD-CYC8 efflux-inhibited sensitized strain, primary screen (AID 1298;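 active means RAM network inhibition above 8.4% in each of two replicates, 3 SD over the compound average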;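 further: 0% = DMSO untreated cells without growth and 100% = 10 µM 1-NA-PP1 full growth; higher means more yeast growth rescued from 5-FOA killing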); settings: S. cerevisiae cbk1-as DSE1-URA3 strain, 5-FOA growth OD615, 2 d; at 50 µM; stronger effect = higher value
[16] = H69AR cells + 2 uM doxorubicin, measured here: viability with 2 uM doxorubicin, stronger effect = lower value
[17] = H69AR cells, compound alone cytotoxicity

Receptor tyrosine-protein kinase erbB-2 (Homo sapiens), sequence (P04626 whole entry, looked up): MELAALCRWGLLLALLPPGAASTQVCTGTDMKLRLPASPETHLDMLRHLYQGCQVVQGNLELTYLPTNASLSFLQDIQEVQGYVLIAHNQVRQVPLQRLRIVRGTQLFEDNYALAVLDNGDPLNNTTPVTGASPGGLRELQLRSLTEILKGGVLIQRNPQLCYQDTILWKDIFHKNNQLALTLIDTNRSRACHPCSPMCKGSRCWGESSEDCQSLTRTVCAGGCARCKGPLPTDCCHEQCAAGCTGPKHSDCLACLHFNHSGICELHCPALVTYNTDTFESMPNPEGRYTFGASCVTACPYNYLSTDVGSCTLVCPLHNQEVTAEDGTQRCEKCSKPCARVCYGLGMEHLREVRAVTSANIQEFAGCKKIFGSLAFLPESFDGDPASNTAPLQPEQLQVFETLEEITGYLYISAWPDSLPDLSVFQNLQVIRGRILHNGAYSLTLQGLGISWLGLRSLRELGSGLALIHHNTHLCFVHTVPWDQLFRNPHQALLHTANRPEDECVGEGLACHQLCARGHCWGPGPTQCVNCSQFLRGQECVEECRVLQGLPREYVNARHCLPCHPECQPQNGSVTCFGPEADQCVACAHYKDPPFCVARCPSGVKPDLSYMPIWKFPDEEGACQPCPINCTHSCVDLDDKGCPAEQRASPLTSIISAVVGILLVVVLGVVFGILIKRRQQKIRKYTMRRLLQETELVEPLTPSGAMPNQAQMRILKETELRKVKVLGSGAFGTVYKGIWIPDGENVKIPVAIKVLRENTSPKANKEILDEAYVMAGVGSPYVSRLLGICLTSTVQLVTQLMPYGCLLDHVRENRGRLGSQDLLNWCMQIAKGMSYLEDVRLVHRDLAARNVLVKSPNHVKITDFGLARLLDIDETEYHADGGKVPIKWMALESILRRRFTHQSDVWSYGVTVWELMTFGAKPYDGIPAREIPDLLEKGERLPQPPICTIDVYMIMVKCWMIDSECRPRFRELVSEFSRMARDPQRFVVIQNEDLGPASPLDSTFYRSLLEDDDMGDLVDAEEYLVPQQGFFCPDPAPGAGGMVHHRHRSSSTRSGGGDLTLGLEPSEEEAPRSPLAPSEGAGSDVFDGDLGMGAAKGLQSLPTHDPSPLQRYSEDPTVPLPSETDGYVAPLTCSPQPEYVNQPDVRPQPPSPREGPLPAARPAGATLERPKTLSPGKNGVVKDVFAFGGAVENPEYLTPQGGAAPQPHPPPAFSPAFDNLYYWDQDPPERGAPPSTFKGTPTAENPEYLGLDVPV

| Compound | viability [1] | Her2 level [2] | viability [3] | viability [4] | viability [5] | differential viability (reversal) ([6]; H69AR cells + 2 uM doxorubicin) | viability [6, 16] | viability [6, 17] | inhibition [7] | inhibition [8] | growth inhibition [9] | growth inhibition [10] | viability increase [11] | viability [12] | viability [13] | inhibition [14] | RAM network inhibition [15] |
| --- | --- | --- | --- | --- | --- | --- | --- | --- | --- | --- | --- | --- | --- | --- | --- | --- | --- |
| O=C(NC(=O)c1cccc(F)c1)OC[C@@H]1CCCN2CCCC[C@H]12 | 102% | 111% (inactive) | 102% (inactive) | 110% (inactive) | 96.5% (inactive) | 0.59% (inactive) | 95.9% | 96.5% | -6% (inactive) | 1.48% (inactive) | 1.28% (inactive) | -9.63% (inactive) | -0.15% (inactive) | 99.4% (inactive) | 96.3% (inactive) | 0.89% (inactive) | 9.99% (inactive) |
| O=C(O)COc1ccc(S(=O)(=O)NCCc2ccccc2)cc1 | 105% | 103% (inactive) | 105% (inactive) | 115% (inactive) | 106% (inactive) | 27.5% (inactive) | 78.8% | 106% | -6.4% (inactive) | 2.62% (inactive) | -6.59% (inactive) | 10.2% (inactive) | -0.3% (inactive) | 108% (inactive) | 96.2% (inactive) | 1.84% (inactive) | -2.61% (inactive) |
| COc1ccccc1-n1c(=O)[nH]c2c(C(N)=O)nc(CC(C)C)nc21 | 81% | 109% (inactive) | 81% (inactive) | 96.8% (inactive) | 80.4% (inactive) | -12.7% (inactive) | 93% | 80.4% | -2.93% (inactive) | -2.17% (inactive) | -15.9% (inactive) | -13.4% (inactive) | -2.94% (inactive) | 97.9% (inactive) | 99.5% (inactive) | 1.01% (inactive) | 2.83% (inactive) |
| CCCOc1ccc(N2CC(C(=O)Nc3ccc4c(c3)OCO4)CC2=O)cc1 (stereo not drawn) | 107% | 94% (inactive) | 107% (inactive) | 79.3% (inactive) | 86.4% (inactive) | -9.04% (inactive) | 95.4% | 86.4% | -4.13% (inactive) | -1.67% (inactive) | -11.2% (inactive) | 12.3% (inactive) | -2.44% (inactive) | 107% (inactive) | 102% (inactive) | 2.89% (inactive) | 2.77% (inactive) |
| COCCCN1C(=O)C(=O)/C(=C(/O)c2ccc(OCC(C)C)cc2C)C1c1cccnc1 (stereo not drawn) | 109% | 110% (inactive) | 109% (inactive) | 104% (inactive) | 98.1% (inactive) | 1.47% (inactive) | 96.6% | 98.1% | -2.21% (inactive) | -2.67% (inactive) | -1.21% (inactive) | 15.7% (inactive) | 0.13% (inactive) | 106% (inactive) | 95.6% (inactive) | 0.48% (inactive) | 2.11% (inactive) |
| CCC1CCCCN1C(=O)CSc1nnc(-c2ccc(OC)cc2)o1 (stereo not drawn) | 98% | 102% (inactive) | 98% (inactive) | 99.8% (inactive) | 87.6% (inactive) | -6.46% (inactive) | 94.1% | 87.6% | -3.6% (inactive) | -9.34% (inactive) | 7.74% (inactive) | 54.4% (active) | -1.66% (inactive) | 95.5% (inactive) | 95.7% (inactive) | 2.38% (inactive) | 1.19% (inactive) |
| O=C(Nc1ccncc1)c1cccc(F)c1 | 103% | 130% (inactive) | 103% (inactive) | 91.5% (inactive) | 92% (inactive) | -0.005% (inactive) | 92% | 92% | -3.08% (inactive) | -2.33% (inactive) | -5.12% (inactive) | 3.45% (inactive) | -1.19% (inactive) | 98.4% (inactive) | 91.4% (inactive) | -0.02% (inactive) | 2.86% (inactive) |
| COc1ccc(-c2nc(CSCC(=O)N3CCc4ccccc4C3)c(C)o2)cc1OC | 88.5% | 69.5% (inactive) | 88.5% (inactive) | 93.8% (inactive) | 92.6% (inactive) | 0.215% (inactive) | 92.4% | 92.6% | -0.38% (inactive) | -0.5% (inactive) | 13.3% (inactive) | 33.4% (inactive) | -3.15% (inactive) | 93.9% (inactive) | 89.8% (inactive) | -0.395% (inactive) | 3.92% (inactive) |
| Cc1nc2ccc(S(=O)(=O)NC(C(=O)NCc3cccs3)C(C)C)cc2s1 (stereo not drawn) | 88.5% | 116% (inactive) | 88.5% (inactive) | 97.9% (inactive) | 111% (inactive) | 18.2% (inactive) | 92.6% | 111% | -5% (inactive) | -2.67% (inactive) | -3.81% (inactive) | -9.54% (inactive) | -0.45% (inactive) | 102% (inactive) | 99.6% (inactive) | 2.96% (inactive) | 5.02% (inactive) |
